In PubChem BioAssay (NCI):
This is part of a sample that, as a whole, favours compounds with a hit. Of some 79,000 tested, about 15% had one in any assay. Values without a mark were called inactive. Active and inactive are the calls of the source. Rule as the data show it: active = growth inhibition above about 70%; inactive = the rest.

Tests used:
[1] = NCI Yeast Anticancer Drug Screen. Data for the rad50 strain (AID 155);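 also: 0% = growth of vehicle-only cultures of the same strain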; conditions: S. cerevisiae rad50 strain growth inhibition, hits give high values
How it was run: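 DNA repair mutant yeast, compound exposure, growth read-out; inhibition is taken relative to vehicle.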

[2] = NCI Yeast Anticancer Drug Screen. Data for the mec2-1 strain (AID 157); conditions: S. cerevisiae mec2-1 strain, hits give high values
How it was run: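 Using mec2-1 yeast: add compound, measure growth, express inhibition versus vehicle-treated cultures.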

[3] = NCI Yeast Anticancer Drug Screen. Data for the sgs1 mgt1 strain (AID 161);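 also: 0% = growth of cultures given vehicle only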; conditions: S. cerevisiae sgs1 mgt1 strain, hits give high values
How it was run: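 Growth of a repair-deficient yeast mutant was monitored after compound treatment and expressed as inhibition relative to vehicle-treated cultures.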

[4] = NCI Yeast Anticancer Drug Screen. Data for the cln2 rad14 strain (AID 165);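 also: 0% = growth equal to vehicle treated cultures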; conditions: S. cerevisiae cln2 rad14 strain, hits give high values
How it was run: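 Yeast strain cln2 rad14, bearing defects in cell cycle control and DNA repair, serves as the test system; values reflect growth inhibition compared with vehicle.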

[5] = NCI Yeast Anticancer Drug Screen. Data for the bub3 strain (AID 167); conditions: S. cerevisiae bub3 mutant strain, hits give high values
How it was run: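 In this screen, a yeast mutant lacking normal mitotic checkpoint function is challenged with compound. Relative growth versus vehicle gives the inhibition value.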

[6] = NCI Yeast Anticancer Drug Screen. Data for the mlh1 rad18 strain (AID 175); conditions: S. cerevisiae mlh1 rad18 strain growth inhibition, hits give high values
How it was run: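 Steps: expose repair-defective yeast to compound; measure growth; express inhibition against vehicle-treated controls.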

[7] = at 5.0 µM (retest, dose inferred, filed as 0.5)
[8] = at 50.0 µM (retest, dose inferred, filed as 5.0)

Row | SMILES | growth inhibition [1, 7] | growth inhibition [1, 8] | growth inhibition ([1]; at 50.0 µM) | growth inhibition [2, 7] | growth inhibition [2, 8] | growth inhibition ([2]; at 50.0 µM) | growth inhibition [3, 7] | growth inhibition [3, 8] | growth inhibition ([3]; at 50.0 µM) | growth inhibition [4, 7] | growth inhibition [4, 8] | growth inhibition ([4]; at 50.0 µM) | growth inhibition [5, 7] | growth inhibition [5, 8] | growth inhibition ([5]; at 50.0 µM) | growth inhibition [6, 7] | growth inhibition [6, 8] | growth inhibition ([6]; at 50.0 µM)
1 | CC1CC(c2ccccc2)(c2ccccc2)C(=O)C(C)N1C (stereo not given) | -1% | 22% | 13.6% | -2% | -5% | 29.9% | 0% | -19% | 14.2% | -1% | -2% | 28% | -4% | 10% | 72% (active) | -3% | 7% | 25.9%
2 | C[n+]1c(/C=C\c2ccccc2)sc2ccccc21 | 23% | 89% (active) | 82.8% (active) | 21% | 90% (active) | 82.3% (active) | 33% | 93% (active) | 88.7% (active) | 19% | 83% (active) | 74.8% (active) | 7% | 86% (active) | 76.9% (active) | 15% | 81% (active) | 87% (active)
3 | [N-]=[N+]=Nc1c([N+](=O)[O-])c(=O)n(-c2ccccc2)c2ccccc12 | -8% | 34% | 65.1% | -3% | 54% | 67.3% | 0% | 32% | 70% (active) | 27% | 21% | 46.9% | -21% | 62% | 61% | 4% | 57% | 68.2%
4 | CC(C)=NNc1ncnc2nc[nH]c12 | 11% | 3% | 12.5% | -1% | -11% | 19.1% | -4% | -13% | -28.8% | 4% | -3% | 25.6% | 5% | 2% | 6.9% | -14% | 3% | -7.5%
5 | C1=C(c2c(-c3ccccc3)[nH]c3ccccc23)Cc2ccccc21 | 3% | 93% (active) | 12.6% | 0% | 95% (active) | 43.7% | 0% | 54% | 62.1% | -12% | 93% (active) | 30.2% | -3% | 58% | 71.4% (active) | 3% | 93% (active) | 54.8%
6 | CC(C)c1ccc(C(C)C)c(O)c1O | 13% | 72% (active) | 82% (active) | 24% | 73% (active) | 87.3% (active) | 22% | 79% (active) | 88% (active) | 21% | 63% | 53.2% | 7% | 67% | 87.2% (active) | 7% | 94% (active) | 69.8%
7 | CN(C)CCN(C)N=Nc1c(-c2cccs2)n[nH]c1C(F)(F)F | 98% (active) | 99% (active) | 99.1% (active) | 99% (active) | 100% (active) | 99.7% (active) | 99% (active) | 100% (active) | 99.6% (active) | 99% (active) | 98% (active) | 99.3% (active) | 99% (active) | 99% (active) | 99.5% (active) | 99% (active) | 100% (active) | 99.5% (active)
8 | O=C1c2ccccc2-c2cc(S)c([N+](=O)[O-])cc21 | -10% | 12% | 9.15% | -9% | 10% | 18.5% | -1% | 12% | 36.8% | 1% | 2% | 21% | 4% | 14% | 9.45% | -6% | 4% | 18.5%
9 | CCCCC(/C=N\NC(=O)c1ccc[n+](C)c1)=C/c1ccccc1 | 18% | 1% | 88.3% (active) | 1% | -3% | 95.4% (active) | -6% | -3% | 88.7% (active) | -2% | -5% | 18.5% | -4% | -7% | 94.5% (active) | -1% | 16% | 90.6% (active)
10 | CC[Si](CC)(CC)c1ccc(CCNCCS)s1 | -1% | 96% (active) | 97.4% (active) | 32% | 99% (active) | 98.7% (active) | 52% | 98% (active) | 98.2% (active) | 8% | 97% (active) | 98% (active) | 19% | 99% (active) | 98.4% (active) | 49% | 97% (active) | 98.3% (active)
11 | Nc1ccc(O)c2ccccc12 | 19% | 80% (active) | 85.5% (active) | -4% | 83% (active) | 63.8% | 7% | 63% | 68.3% | -10% | 8% | 10.1% | 7% | 93% (active) | 87.2% (active) | 11% | 90% (active) | 91% (active)
12 | CC(=O)OCCc1ccc(CCc2ccccc2)cc1 | 13% | 47% | 40.3% | 1% | 4% | 18.6% | 6% | 28% | 18.6% | 4% | -6% | -31.6% | 8% | 45% | 67.7% | 6% | -4% | 62.6%
13 | ON(Cc1ccccc1)C(=S)c1ccccc1 | 23% | 98% (active) | 91.3% (active) | 19% | 99% (active) | 92.8% (active) | 24% | 98% (active) | 91.5% (active) | 1% | 92% (active) | 89.3% (active) | 31% | 98% (active) | 89% (active) | 25% | 98% (active) | 90.7% (active)
14 | CN(c1ccccc1)c1c2c(oc(=O)c1Cl)-c1ccccc1SC2 | 16% | 45% | 86% (active) | 12% | 8% | 46.2% | 13% | 40% | 62.4% | 7% | 32% | 10.9% | 0% | 85% (active) | 93.5% (active) | 7% | 96% (active) | 55%
15 | CC(=O)C1(C(C)=O)C2=C(C(=O)C(Cl)=C(Cl)C2=O)N2C=CC=CC21 (stereo not given) | 85% (active) | 95% (active) | 98.3% (active) | 81% (active) | 97% (active) | 98.5% (active) | 78% (active) | 97% (active) | 98.3% (active) | 40% | 95% (active) | 96.8% (active) | 91% (active) | 97% (active) | 98.3% (active) | 92% (active) | 96% (active) | 98.2% (active)
16 | C(=C1/CNC/C(=C/c2ccccc2)C1)/c1ccccc1 | 11% | 99% (active) | 99.5% (active) | 17% | 99% (active) | 99.6% (active) | 16% | 96% (active) | 99.5% (active) | 27% | 99% (active) | 99.2% (active) | 6% | 99% (active) | 99.3% (active) | -1% | 97% (active) | 99.3% (active)
17 | COC(=O)C1C(O)C(C)C(=O)C(C)/C=C\C=C(C)C(=O)Nc2c(C)c(OC(C)=O)c3c(c2O)C(=O)C(C)=C2OCOC(=C23)C(C)=CC(C)(O)C(O)C(C)C1O (stereo not given) | 9% | 52% | 88.1% (active) | -3% | 77% (active) | 88.8% (active) | 0% | 59% | 92.2% (active) | 9% | 75% (active) | 75.6% (active) | -4% | 76% (active) | 87.3% (active) | -19% | 68% | 81% (active)
18 | OC1(c2ccccc2)c2ccccc2Sc2ccccc21 | 1% | 99% (active) | 99% (active) | 6% | 99% (active) | 99.2% (active) | 3% | 97% (active) | 99.2% (active) | 8% | 99% (active) | 99% (active) | -16% | 98% (active) | 99.3% (active) | 7% | 97% (active) | 99.1% (active)
19 | COc1cccc(C2c3cc4c(cc3OC(NNc3ccccc3)C2C)OCO4)c1OC (stereo not given) | 14% | 94% (active) | 73.2% (active) | 3% | 94% (active) | 44.7% | 9% | 86% (active) | 44% | 11% | 90% (active) | 27.1% | 4% | 94% (active) | 34.2% | 24% | 93% (active) | 56.4%
20 | ICCCCSc1cc(-c2ccccc2)[o+]c2ccccc12 | 23% | 92% (active) | 93% (active) | 10% | 51% | 72.2% (active) | 19% | 75% (active) | 75.2% (active) | 1% | 49% | 24.3% | 7% | 85% (active) | 75.4% (active) | 11% | 71% (active) | 88.8% (active)
21 | OC1CCN(c2c3ccccc3nc3ccccc23)CC1 | 21% | 85% (active) | 12.2% | 7% | 67% | 11.4% | 32% | 94% (active) | 2.65% | 24% | 23% | 37.4% | 1% | 19% | 5.55% | 8% | 81% (active) | 15%
22 | O=C1OC(=O)C2C1C1(c3ccccc3)OC2(c2ccccc2)c2c(Br)c(Br)c(Br)c(Br)c21 (stereo not given) | 23% | 99% (active) | 98.8% (active) | 25% | 100% (active) | 99.4% (active) | 15% | 99% (active) | 99.2% (active) | 18% | 99% (active) | 98.6% (active) | 2% | 99% (active) | 98.7% (active) | 38% | 99% (active) | 98.2% (active)
23 | Oc1ccc(N=Nc2cc(Cl)ccc2Cl)cc1 | 92% (active) | 95% (active) | 98.5% (active) | 94% (active) | 96% (active) | 98.2% (active) | 95% (active) | 95% (active) | 98.5% (active) | 94% (active) | 94% (active) | 82.5% (active) | 93% (active) | 95% (active) | 98% (active) | 94% (active) | 96% (active) | 97.7% (active)
24 | COc1ccccc1C1(c2ccccc2OC)OC(=O)c2ccccc21 | 3% | 14% | 77.8% (active) | -1% | 12% | 60.6% | 3% | -18% | 80.3% (active) | 1% | 22% | 69% | -2% | 17% | 77.3% (active) | -6% | 33% | 76% (active)
25 | COC(=O)c1cc(-c2ccc([N+](=O)[O-])cc2)c2c(=O)n(-c3ccccc3)[nH]c2n1 | 0% | 84% (active) | 89.8% (active) | -1% | 75% (active) | 91.1% (active) | -1% | 85% (active) | 61.1% | -3% | 77% (active) | 42.4% | -3% | 83% (active) | 50.2% | -3% | 86% (active) | 92.2% (active)
